Results: PubChem BioAssay AID602143 (Vanderbilt Specialized Chemistry Center, 2011)
The source made the active and inactive calls. Cut-off read from the data, not from the text of the source: active = remaining activity below about 50%; inactive = the rest.

These compounds were tested against Phospholipase D2 (Homo sapiens) (UniProt O14939) (assay: PLD2 inhibitors in cells, cell-based, HEK293, single concentration (AID 602143;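 note: tested at 200 nM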)). Conditions: HEK293 cellular PLD2 activity, percent of control; stronger effect = lower value.
Chain of Phospholipase D2 (Homo sapiens) (O14939 whole entry, looked up): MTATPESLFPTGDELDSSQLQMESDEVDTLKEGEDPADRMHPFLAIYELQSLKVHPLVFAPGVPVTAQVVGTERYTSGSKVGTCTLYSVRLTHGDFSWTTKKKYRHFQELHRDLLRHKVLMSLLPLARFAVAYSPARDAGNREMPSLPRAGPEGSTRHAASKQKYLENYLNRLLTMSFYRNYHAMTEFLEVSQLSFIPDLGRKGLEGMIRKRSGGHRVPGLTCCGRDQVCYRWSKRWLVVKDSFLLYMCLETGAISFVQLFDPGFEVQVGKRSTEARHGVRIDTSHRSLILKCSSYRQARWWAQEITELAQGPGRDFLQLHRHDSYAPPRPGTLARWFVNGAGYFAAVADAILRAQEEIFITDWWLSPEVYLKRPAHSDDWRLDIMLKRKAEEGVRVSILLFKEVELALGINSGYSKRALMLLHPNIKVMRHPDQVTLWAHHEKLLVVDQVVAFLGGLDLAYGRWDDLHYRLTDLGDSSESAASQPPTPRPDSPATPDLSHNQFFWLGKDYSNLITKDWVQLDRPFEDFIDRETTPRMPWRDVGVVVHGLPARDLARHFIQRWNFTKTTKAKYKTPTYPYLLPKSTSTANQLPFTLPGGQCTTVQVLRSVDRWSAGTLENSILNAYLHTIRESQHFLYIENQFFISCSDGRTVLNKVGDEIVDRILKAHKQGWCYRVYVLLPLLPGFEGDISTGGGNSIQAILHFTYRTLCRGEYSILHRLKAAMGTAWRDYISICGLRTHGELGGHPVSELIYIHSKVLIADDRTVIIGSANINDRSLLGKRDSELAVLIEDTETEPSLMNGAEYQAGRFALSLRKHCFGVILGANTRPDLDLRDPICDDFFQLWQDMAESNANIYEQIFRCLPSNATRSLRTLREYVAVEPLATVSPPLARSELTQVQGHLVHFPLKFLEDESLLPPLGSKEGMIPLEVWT
Chain of Phospholipase D2 (Homo sapiens) (O14939 whole entry, looked up): as above
For `COc1ccccc1NC(=S)NCCN1CCC(n2c(=O)[nH]c3ccccc32)CC1`, the remaining activity was 126% (inactive). With `O=C(NCCN1CCC(n2c(=O)[nH]c3ccccc32)CC1)Nc1ccccc1F` the remaining activity was 105% (inactive). With `O=C(N[C@@H](Cc1ccccc1)CN1CCC(n2c(=O)[nH]c3ccccc32)CC1)c1ccc2ccccc2c1` the remaining activity was 96.7% (inactive). With `O=C(c1ccc(Cl)cc1)N1CCC2(CC1)C(=O)NCN2c1ccccc1` the remaining activity was 69.9% (inactive). With `C[C@@H](CN1CCC(c2nc3ccccc3[nH]2)CC1)NC(=O)c1ccc2ccccc2c1` the remaining activity was 86.5% (inactive). In the case of `O=C(NCCN1CCC(n2c(=O)[nH]c3ccccc32)CC1)c1cccc(F)n1`, the remaining activity is reported as 74.5% (inactive). For `O=C(NCCN1CCC(n2c(=O)[nH]c3ccccc32)CC1)NC(c1ccccc1)c1ccccc1`, the remaining activity was 123% (inactive). In the case of `O=C(NCCN1CCC(n2c(=O)[nH]c3ccc(F)cc32)CC1)c1cccc2c1C(=O)c1ccccc1-2`, the remaining activity is reported as 0% (active). `O=C(NCCN1CCC2(CC1)CNc1ccccc12)c1ccc2ccccc2c1` was tested, and the remaining activity was 61.8% (inactive). `O=C(CCc1ccccc1)NCCN1CCC(n2c(=O)[nH]c3ccccc32)CC1` was tested, and the remaining activity was 80.7% (inactive). For `COc1ccc(S(=O)(=O)NCCN2CCC(n3c(=O)[nH]c4ccccc43)CC2)cc1`, the remaining activity was 127% (inactive). `O=C1Cc2cc(CCN3CCN(c4nsc5ccccc45)CC3)c(Cl)cc2N1` was tested, and the remaining activity was 105% (inactive). `O=C(NCCN1CCC(n2c(=O)[nH]c3ccccc32)CC1)Nc1cccc(C(F)(F)F)c1` was tested, and the remaining activity was 131% (inactive). For `Cc1cccc(NC(=S)NCCN2CCC(n3c(=O)[nH]c4ccccc43)CC2)c1`, the remaining activity was 113% (inactive). With `O=C(NCCN1CCN(c2ccncc2)CC1)c1ccc(F)cc1O` the remaining activity was 112% (inactive). In the case of `O=C(c1ccc2ccccc2c1)N1CCC(n2c(=O)[nH]c3cc(Cl)ccc32)CC1`, the remaining activity is reported as 77.7% (inactive). `O=C(NCCN1CCC(n2c(=O)[nH]c3ccccc32)CC1)N1c2ccccc2Sc2ccccc21` was tested, and the remaining activity was 111% (inactive). For `O=C(c1ccc2ccccc2c1)N1CCC2(CC1)C(=O)NCN2c1ccccc1`, the remaining activity was 75.8% (inactive). `O=C(NCCN1CCC(C(=O)NCCCN2CCOCC2)CC1)c1ccc2ccccc2c1` was tested, and the remaining activity was 125% (inactive). For `O=C1c2ccccc2C(=O)N1CCCNc1ccc2ccccc2c1`, the remaining activity was 91.8% (inactive). For `O=c1[nH]c2ccccc2n1C1CCN(CCNC(=S)Nc2ccccc2F)CC1`, the remaining activity was 87.4% (inactive). In the case of `O=C(NCCN1CCC(n2c(=O)[nH]c3ccccc32)CC1)c1ncccn1`, the remaining activity is reported as 90.1% (inactive). `C[C@@H](CN1CCC(n2c(=O)[nH]c3ccccc32)CC1)NC(=O)c1ccco1` was tested, and the remaining activity was 97.1% (inactive). For `C[C@@H](CN1CCC(n2c(=O)[nH]c3cc(-c4ccsc4)ccc32)CC1)NC(=O)[C@H]1C[C@@H]1c1ccccc1`, the remaining activity was 81.2% (inactive). With `O=c1[nH]c2ccccc2n1C1CCN(CCN2CCCC2)CC1` the remaining activity was 93.8% (inactive). In the case of `CN(CCN1CCC(n2c(=O)[nH]c3ccccc32)CC1)C(=O)c1ccc2ccccc2c1`, the remaining activity is reported as 101% (inactive). `C[C@@H](CN1CCC2(CCc3ccccc32)CC1)NC(=O)c1ccc2ccccc2c1` was tested, and the remaining activity was 104% (inactive). In the case of `O=C(NCCN1CC=C(n2c(=O)[nH]c3ccccc32)CC1)[C@H]1C[C@@H]1c1ccccc1`, the remaining activity is reported as 114% (inactive). In the case of `O=C1c2ccccc2C(=O)N1CCN1CCC(n2c(=O)[nH]c3cc(Cl)ccc32)CC1`, the remaining activity is reported as 90.8% (inactive). For `C[C@@H](CN1CCC(n2c(=O)[nH]c3ccccc32)CC1)NC(=O)c1ccc(F)c(F)c1`, the remaining activity was 75.6% (inactive). For `O=C(NCCN1CCC(n2c(=O)[nH]c3ccccc32)CC1)c1cc(-c2ccccc2)no1`, the remaining activity was 50.8% (inactive). `CCOC(=O)CNC(=O)NCCN1CCC(n2c(=O)[nH]c3ccccc32)CC1` was tested, and the remaining activity was 121% (inactive). `CC(C)[C@@H](CN1CCC(n2c(=O)[nH]c3ccccc32)CC1)NC(=O)c1ccc2ccccc2c1` was tested, and the remaining activity was 73.3% (inactive). `O=C(NCCN1CCC(C(=O)NCCc2ccccn2)CC1)c1ccc2ccccc2c1` was tested, and the remaining activity was 100% (inactive). In the case of `C[C@@H](CN1CCC(n2c(=O)[nH]c3cc(I)ccc32)CC1)NC(=O)c1ccc2ccccc2c1`, the remaining activity is reported as 101% (inactive). `CCCS(=O)(=O)NCCN1CCC(n2c(=O)[nH]c3ccccc32)CC1` was tested, and the remaining activity was 64.7% (inactive). `C[C@@H](CN1CCC2(CCc3ccccc32)CC1)NC(=O)c1cnc2ccccc2c1` was tested, and the remaining activity was 108% (inactive). In the case of `C[C@@H](CN1CCC(n2c(=O)[nH]c3cc(-c4ccc(F)c(F)c4)ccc32)CC1)NC(=O)[C@H]1C[C@@H]1c1ccccc1`, the remaining activity is reported as 80.4% (inactive). With `C[C@@H](CN1CCC(c2nc3ccc(F)cc3[nH]2)CC1)NC(=O)[C@H]1CC1c1ccccc1` (stereo not given in full) the remaining activity was 92.5% (inactive). In the case of `O=C(NCCN1CCC(c2nc3ccccc3[nH]2)CC1)c1ccc2ccccc2c1`, the remaining activity is reported as 95.1% (inactive).
